A short description of test [1]: Viability qHTS for spleen associated tyrosine kinase inhibitor (SYKi) naive MV4-11 cells (AID 1963823). Also: nearly all actives have a fitted effect of over 40% in size. The procedure, abridged:
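Read-out: CellTiter-Glo luminescence. Exposure: 72 hr, 37 C, 5% CO2, 95% humidity. Cells: MV4-11 without SYK inhibitor history, 500/well, qHTS format.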
Background: In qHTS, concentration-response curves come from the screen itself.

A short description of test [2]: Viability qHTS for spleen associated tyrosine kinase inhibitor (SYKi) drug resistant MV4-11 cells (AID 1963824). Also: nearly all actives have a fitted effect of over 35% in size. The procedure, abridged:
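SYK inhibitor-resistant MV4-11 AML cells, 500 per well, added to predispensed compounds and incubated 72 hr at 37 C, 5% CO2. Viability measured by CellTiter-Glo luminescence after 10 min at room temperature.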

Test [3] is described as follows: Quantitative highthroughput screen to assess conditional lethalithy of P12 Ichikawa cells grown in Human Plasma-Like Medium with dialyzed fetal bovine serum (HPLM+ds) (AID 1963879). Also: nearly all actives have a fitted effect of over 35% in size. As to Viability: series mostly up to about 46 µM. Particulars: Potency: viability. The procedure, abridged: (§1)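 Each medium arm—HPLM with 10% dialyzed FBS, or RPMI1640 with 5 mM glucose and 10% untreated or dialyzed FBS—was screened against an 11-point, 3-fold compound titration for 48 h at 37 °C, with CellTiter-Glo luminescence as endpoint.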

Test [4] can be described thus: Quantitative highthroughput screen to assess conditional lethalithy of P12 Ichikawa cells grown in RPMI1640 with dialyzed fetal bovine serum (RPMI+ds) (AID 1963880). Also: nearly all actives have a fitted effect of over 35% in size.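 As to Viability: 100% = DMSO wells and 0% = empty wells on each plate.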 Particulars: Potency: P12-Ichikawa viability. The procedure, abridged: as §1
The nature of test [5]: Quantitative highthroughput screen to assess conditional lethalithy of P12 Ichikawa cells grown in RPMI1640 with untreated serum (RPMI+s) (AID 1963881). Also: nearly all actives have a fitted effect of over 35% in size.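 As to Viability: series mostly up to about 46 µM; 100% = DMSO wells and 0% = empty wells without cells.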 Particulars: Potency: viability. Put shortly: as §1
The nature of test [6]: Quantitative highthroughput screen to assess conditional lethalithy of SEM cells grown in Human Plasma-Like Medium with dialyzed fetal bovine serum (HPLM+ds) (AID 1963882). Also: nearly all actives have a fitted effect of over 35% in size. As to Viability: series mostly up to about 46 µM. The procedure, abridged:
as §1

Test [7] can be described thus: Quantitative highthroughput screen to assess conditional lethalithy of SEM cells grown in RPMI1640 with unreated serum (RPMI+s) (AID 1963883). Also: nearly all actives have a fitted effect of over 35% in size.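 As to Viability: 100% = DMSO wells and 0% = empty wells without cells.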 The procedure, abridged:
as §1

Test [8] is described as follows: Quantitative highthroughput screen to assess conditional lethalithy of SEM cells grown in RPMI1640 with dialyzed fetal bovine serum (RPMI+ds) (AID 1963884). Also: nearly all actives have a fitted effect of over 35% in size.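 As to Viability: series mostly up to about 46 µM; 100% = DMSO control wells and 0% = empty wells without cells.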 Put shortly: as §1
Test [9] in a line: Cellular viability qHTS for adrenocortical cancer (ACC) cell line SW-13 (AID 1963989). Also: nearly all actives have a fitted effect of over 65% in size.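 As to activity (max response): cells grown in serum-free medium with ITS supplement; % is scaled to controls: 0 for no effect and ±100 for the full control effect.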 Particulars: SW-13 ACC cells viability, CellTiter-Glo, 48 h; activity (max response): active compounds read low. The procedure, abridged:
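IC50 and maximal-response values come from four-parameter logistic fits of titration data. SW-13 cells in serum-free medium received compounds (up to 46 uM final) for 48 h before CellTiter-Glo luminescence.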

Test [10] can be described thus: Cellular viability qHTS for adrenocortical cancer (ACC) cell line NCI-H295R (AID 1963990). Also: nearly all actives have a fitted effect of over 60% in size. Put shortly: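 Adrenocortical carcinoma cells, suspended at 300 000 cells/mL in serum-free DMEM plus ITS, rested overnight before pin transfer of compound. After two days' incubation, ATP-dependent luminescence was recorded and curve-fitted.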
Test [11] can be described thus: Quantitative highthroughput screen to assess conditional lethalithy of NOMO1 cells grown in Human Plasma-Like Medium with dialyzed fetal bovine serum (HPLM+ds) (AID 1963878). Also: nearly all actives have a fitted effect of over 35% in size. The procedure, abridged:
as §1

Inconclusive results are not listed. A number with no mark means an inactive call. Calls of active or inactive are those of the source. Calls follow the shape of the dose curve; as a rule, active = well fitted curve in the direction sought with a large enough effect; inconclusive = small, poorly fitted or top-dose-only effect, or another doubt; inactive = no such curve, though single readings can be large; an effect the other way counts as inactive or inconclusive.
Potency is read from the fitted curve at half-maximal effect.

As for `COc1cccc2c(NCc3ccccc3)nc(-n3c(N)nc4ccccc43)nc12`, the Potency in test [1] is 2.35 µM (active); in test [2] it was 2.91 µM (active); in test [3], 16.6 µM (active); in test [4], 18.7 µM (active); in test [5], 16.6 µM (active); in test [6], 9.35 µM (active). In addition, the Potency in [7] was 5.9 µM (active); in [8], 14.8 µM (active); in test [9] it was 3.16 µM (active); in [10], 5.62 µM (active).

With `NC(=O)[C@H]1CCS[C@@H]2C[C@]3(CCCN3C(=O)Cc3ccc(NC(=O)COc4ccc(Cl)cc4Cl)cc3)C(=O)N12`, the Potency in test [1] is 3.26 µM (active); in test [2], 2.91 µM (active); in [3], 0.588 µM (active); in test [4], 1.48 µM (active); in [5], 1.17 µM (active); in test [8], 1.86 µM (active). In addition, in test [10], the Potency is 3.98 µM (active).

Consider `CCn1c(=O)c2c(nc(C=Cc3ccc(OC)c(OC)c3)n2C)n(CC)c1=O`, for which the Potency result in [1], in test [2], in test [3], in test [4], in test [5] and in test [6] was “inactive” throughout. Also, the Potency result in [7], in test [8] and in test [10] was “inactive” each time. Also, in test [9], the activity (max response) is 1.29%.

Regarding `OC(c1cc(C(F)(F)F)nc2c(C(F)(F)F)cccc12)C1CCCCN1` (configuration not stated), the Potency is 18.6 µM (active) in test [1]; 9.34 µM (active) in test [2]; 23.5 µM (active) in test [11]; 22.4 µM (active) in test [9]; 25.1 µM (active) in test [10].

`C[C@H](NC(=O)C(=O)Nc1ccccc1C(C)(C)C)C(=O)N[C@@H](CC(=O)O)C(=O)COc1c(F)c(F)cc(F)c1F`: the Potency was 2.35 µM (active) in [1]; 1.86 µM (active) in test [2]; 20.9 µM (active) in test [3]; 14.8 µM (active) in test [4]; 5.26 µM (active) in test [6]; 5.9 µM (active) in test [7]. Further, in test [8], the Potency was 5.26 µM (active).

Consider `CC(C)n1cnc2c(NCCc3ccc(O)cc3)nc(-c3csc4ccccc34)nc21`, for which the Potency in test [1] was 14.8 µM (active); in [2], 14.8 µM (active); in test [3] it was 3.72 µM (active); in [4], 13.2 µM (active); in test [6], 13.2 µM (active); in test [7] it was 7.43 µM (active). The Potency in [8] is 5.26 µM (active). Besides, the Potency entry in test [10] was “inactive”.

The values above are taken from PubChem BioAssay (NCATS).
